Compound activity (PubChem)
Lamin A splicing = modulators of lamin A splicing. HeLa LMNA splicing GFP/RFP minigene ratio, 48 h. Potency, µM (series often up to 46.1 µM), without a hit: at the top dose ratio change, negative = inhibition, actives largely listed as inhibitors. hit rate 0.01% among 200,000; active = well fitted inhibition curve with a large enough effect in the signal ratio, with a control signal flat, not every such curve was filed as active; inconclusive = small, poorly fitted or top-dose-only effect, or effect the other way, or a change in a side signal; the % refers to the signal ratio; note: % is set by controls: 0 for no effect and ±100 for the full control effect
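Read-out is the ratio of GFP to DsRed2 object intensity, acquired by 488 nm laser-scanning cytometry on HeLa lamin A-EGFP minigene reporter cells. Compound incubation 48 hrs at 37 °C in Opti-MEM with 2% FBS; DMSO 0.5% final.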
HPGD inh = inhibitors of human 15-hydroxyprostaglandin dehydrogenase (HPGD). hit rate 4.3% among 150,000. purified HPGD, NADH fluorescence kinetic, PGE2 substrate. Potency, µM, for inactives: top-dose activity change, negative = inhibition, usual class: inhibitors. P15428; active = well fitted inhibition curve with a large enough effect, not every such curve was filed as active; inconclusive = small, poorly fitted or top-dose-only effect, or another doubt; inactive = no such curve, though single readings can be large or run the other way; note: % is set by controls: 0 for no effect and ±100 for the full control effect
Target sequence (P15428 whole entry, looked up): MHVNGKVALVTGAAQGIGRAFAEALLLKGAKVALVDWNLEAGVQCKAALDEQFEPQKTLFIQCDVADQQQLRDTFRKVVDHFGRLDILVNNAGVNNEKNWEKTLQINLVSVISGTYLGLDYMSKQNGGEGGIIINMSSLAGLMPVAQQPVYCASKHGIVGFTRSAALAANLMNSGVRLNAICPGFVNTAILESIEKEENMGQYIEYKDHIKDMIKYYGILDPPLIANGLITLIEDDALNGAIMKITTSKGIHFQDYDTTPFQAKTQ
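NADH formation kinetics: reaction with 30 uM PGE2 and 1 mM NAD+ (final), 20 nM enzyme, Tris-HCl pH 8 with Tween 20, after 15 min compound preincubation at room temperature. Fluorescence change, last versus first of five reads.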
HTT ATP protect = cytoprotection in Huntington HTT-Q103 PC12 cell model | Potency, µM (highest dose often 56.4 µM), for the others: cytoprotection (ATP increase), most hits filed as activators | AID 1471 | PC12 HTT-Q103 induced, cytoprotection, ATP luminescence, 40 h | hit rate 0.14% among 230,000; note: % of control where 0% means no effect; nearly all actives have a fitted effect of over 45% in size
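Compounds added alongside 100 nM tebufenozide, which induces toxic Q103 huntingtin exon 1-GFP in stable PC12 cells; surviving cells quantified by luminescent ATP measurement. Medium: phenol red-free DMEM, 5% equine and 5% calf serum.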
ALDH1A1 block = ALDH1A1 (human) enzyme inhibition. Potency, µM (series often up to 75.3 µM), without a hit: at the top dose activity, negative = inhibition, hits mostly inhibitors. P00352. Purified ALDH1A1, NADH fluorescence, propionaldehyde substrate. AID 1030. hit rate 7.3% among 220,000; active = well fitted inhibition curve with a large enough effect, not every such curve was filed as active; inconclusive = small, poorly fitted or top-dose-only effect, or another doubt; inactive = no such curve, though single readings can be large or run the other way;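 note: plate controls were no enzyme wells and a reference inhibitor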
Target sequence (P00352 whole entry, looked up): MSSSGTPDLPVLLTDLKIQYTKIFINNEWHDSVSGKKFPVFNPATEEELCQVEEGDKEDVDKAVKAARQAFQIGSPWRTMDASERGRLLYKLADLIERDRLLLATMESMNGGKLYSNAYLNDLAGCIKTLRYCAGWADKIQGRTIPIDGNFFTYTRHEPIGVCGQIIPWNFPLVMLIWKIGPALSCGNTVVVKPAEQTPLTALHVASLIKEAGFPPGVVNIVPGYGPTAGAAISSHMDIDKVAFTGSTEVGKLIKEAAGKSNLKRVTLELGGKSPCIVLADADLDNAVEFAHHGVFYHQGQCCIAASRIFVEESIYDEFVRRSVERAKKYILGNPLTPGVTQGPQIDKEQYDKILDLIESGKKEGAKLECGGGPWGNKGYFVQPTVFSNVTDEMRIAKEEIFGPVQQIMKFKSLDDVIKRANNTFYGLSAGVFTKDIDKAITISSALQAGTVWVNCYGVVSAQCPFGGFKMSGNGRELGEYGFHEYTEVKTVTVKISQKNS
HttQ103 aggreg = mutant huntingtin aggregation inhibition | PC12 HttQ103-GFP aggregates, Acumen cytometry, 40 h | Potency, µM (doses to about 46.1 µM), for the others: at the top dose activity change, negative = inhibition, actives largely listed as inhibitors | hit rate 1.1% among 220,000 | AID 1688; note: % is set by controls: 0 for no effect and ±100 for the full control effect; nearly all actives have a fitted effect of over 60% in size
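Steps: seed 1500 PC12 HTTQ103-GFP cells/well; add tebufenozide, 100 nM final; add compound titration; add ATPLite reagent; quantify GFP aggregates by laser scanning cytometry.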
An asterisk follows results filed as active; [ ] = remark or other dose. An excerpt weighted towards active compounds, which were near 8.8% of everything screened. Unless noted, calls come from the whole dose curve; as a rule, active = well fitted curve in the direction sought with a large enough effect; inconclusive = small, poorly fitted or top-dose-only effect, or another doubt; inactive = no such curve, though single readings can be large; an effect the other way counts as inactive or inconclusive. Potency is the fitted concentration of half-maximal effect.

What do the screens show for `COc1ccc(N(C(=O)c2ccco2)C(C(=O)NC2CCCC2)c2ccc(N(C)C)cc2)cc1` (configuration not stated)?
Lamin A splicing: 4%; HPGD inh: -4%; HTT ATP protect: -14%[10 µM]; ALDH1A1 block: 2.5µM*; HttQ103 aggreg: 21%[9.22 µM]

How did CC(C)CC(N=Cc1c(O)c2ccccc2oc1=O)C(=O)O (configuration not stated) do in these assays?
HTT ATP protect: 8%; ALDH1A1 block: 14µM*; HttQ103 aggreg: 1%

What do the screens show for `Cc1ccccc1N=C/C=C1\N(C)c2ccccc2C1(C)C`?
Lamin A splicing: inconclusive; HPGD inh: -16%; HTT ATP protect: -61%; ALDH1A1 block: -14%; HttQ103 aggreg: 14µM*

What do the screens show for `Cc1cc(C)c2nc(N(Cc3cccnc3)C(=O)c3ccc(S(=O)(=O)N(C)C)cc3)sc2c1`?
Lamin A splicing: 14%[46 µM]

How did Cc1ccc(C)c(N2CCN(c3ncnc4c3cnn4-c3ccccc3)CC2)c1 do in these assays?
Lamin A splicing: 0%; HPGD inh: inconclusive; HTT ATP protect: 0%; ALDH1A1 block: inconclusive; HttQ103 aggreg: inconclusive

How did O=c1c2ccccc2nnn1CSc1nnc(C2COc3ccccc3O2)n1-c1ccccc1 (configuration not stated) do in these assays?
Lamin A splicing: inconclusive; HPGD inh: -5%; HTT ATP protect: 6%[10 µM]; ALDH1A1 block: -15%; HttQ103 aggreg: -8%

How did O=C(C(Cc1ccccc1)n1cccc1)N1CCCCCC1 (configuration not stated) do in these assays?
Lamin A splicing: -6%; HPGD inh: 28µM*; HTT ATP protect: 1%; ALDH1A1 block: -2%; HttQ103 aggreg: 2%

Results for Cc1cc(Cl)c(S(=O)(=O)N2CCSCC2)cc1OCC(=O)NC1CCCCC1 ?
Lamin A splicing: inconclusive; HPGD inh: -15%; HTT ATP protect: -33%; ALDH1A1 block: 7.9µM*; HttQ103 aggreg: -17%[9.22 µM]

Results for Cc1nn(-c2ccccn2)c(C)c1Oc1ccccc1O ?
Lamin A splicing: 4%; HPGD inh: 14µM*; HTT ATP protect: -9%; ALDH1A1 block: -8%; HttQ103 aggreg: 8%

What do the screens show for `CC(=O)Nc1ccc(SCC(=O)Nc2cc(C)on2)cc1`?
Lamin A splicing: inconclusive; HTT ATP protect: -20%; ALDH1A1 block: 22µM*; HttQ103 aggreg: 27%

How did CCn1c(Cc2ccccc2)n[nH]c1=S do in these assays?
HTT ATP protect: 11%[10 µM]; HttQ103 aggreg: 0%[9.22 µM]

How did COc1ccc(N2CCN(C(=O)c3ccc(CS(=O)(=O)c4ccc(OC)cc4)o3)CC2)cc1 do in these assays?
Lamin A splicing: 1%; HPGD inh: -5%; HTT ATP protect: -40%; ALDH1A1 block: 1%; HttQ103 aggreg: 3%

Results for O=C(O/N=C1\CCS(=O)(=O)c2sccc21)c1ccccc1 ?
Lamin A splicing: 10%; HPGD inh: -16%; HTT ATP protect: -27%; ALDH1A1 block: 13µM*; HttQ103 aggreg: 6%

What do the screens show for `CC(Oc1ccccc1)C(=O)Nc1ccc(C(=O)OCc2cc(=O)n3ccsc3n2)cc1` (configuration not stated)?
Lamin A splicing: -8%[46 µM]

Results for O=Cc1ccc(Sc2nnc(-c3ccccc3)o2)c([N+](=O)[O-])c1 ?
Lamin A splicing: inconclusive; HPGD inh: 14µM*; HTT ATP protect: -10%; ALDH1A1 block: 7.9µM*; HttQ103 aggreg: inconclusive

How did O=C(NC(=S)Nc1cccc(C(F)(F)F)c1)c1ccc2nonc2c1 do in these assays?
HTT ATP protect: 8%[10 µM]; HttQ103 aggreg: 0%[9.22 µM]

How did Cn1cc(C(=O)N/N=C/C2=C(N3CCOCC3)C(=C\c3ccccc3)/CC2)ccc1=O do in these assays?
Lamin A splicing: -1%; HPGD inh: -4%; HTT ATP protect: 13%[0.074 µM]; ALDH1A1 block: -10%; HttQ103 aggreg: 14%

Results for CCOC(=O)/C(C#N)=C\c1ccc(OC)c(OC)c1 ?
Lamin A splicing: 6%[46 µM]; HTT ATP protect: 4%; ALDH1A1 block: inconclusive; HttQ103 aggreg: inconclusive

How did COC(=O)c1c(C)[nH]c(C=O)c1-c1ccccc1 do in these assays?
HTT ATP protect: 17%[10 µM]; ALDH1A1 block: inconclusive; HttQ103 aggreg: -4%[9.22 µM]

Results for O=C(Nc1ccc(S(=O)(=O)N2CCCc3ccccc32)cc1)C1CCCO1 (configuration not stated) ?
Lamin A splicing: -17%; HPGD inh: -20%; HTT ATP protect: 3%; ALDH1A1 block: -8%; HttQ103 aggreg: -4%

Results for COC(=O)c1sccc1NC(=O)CN(C)NS(=O)(=O)c1ccc([N+](=O)[O-])cc1 ?
Lamin A splicing: 10%; HPGD inh: -18%; HTT ATP protect: -44%; ALDH1A1 block: 1.6µM*; HttQ103 aggreg: -18%

How did CC(C)c1ccc(NC(=O)CS(=O)(=O)c2cccc3nsnc23)cc1 do in these assays?
Lamin A splicing: 3%[46 µM]

What do the screens show for `O=C(/C=C/c1ccc([N+](=O)[O-])cc1)Nc1cccnc1`?
Lamin A splicing: 10%; HPGD inh: -24%; HTT ATP protect: -108%; ALDH1A1 block: 8.9µM*; HttQ103 aggreg: 1%

What do the screens show for `CC1CCN(Cc2c(C#N)c3ccccc3n2C)CC1`?
Lamin A splicing: 2%; HPGD inh: -2%; HTT ATP protect: -7%; ALDH1A1 block: 32µM*; HttQ103 aggreg: -9%

Results for COc1ccc(C(=O)Nc2sc3c(c2C#N)CCN(C(C)=O)C3)cc1 ?
Lamin A splicing: 1%[9.22 µM]; HTT ATP protect: -95%; ALDH1A1 block: inconclusive; HttQ103 aggreg: 1%

What do the screens show for `O=C(COc1ccc(Cl)cc1)OCC(=O)N1CCCc2ccccc21`?
Lamin A splicing: -5%; HPGD inh: -3%; HTT ATP protect: 34%[10 µM]; ALDH1A1 block: 10%; HttQ103 aggreg: -8%

How did CCN(CC)S(=O)(=O)c1ccc(C(=O)O)cc1 do in these assays?
HTT ATP protect: inconclusive; HttQ103 aggreg: 3%

Results for c1ccc(CC2CCN(c3nnnn3-c3ccccc3)CC2)cc1 ?
Lamin A splicing: inconclusive; HPGD inh: -21%; HTT ATP protect: 3%[10 µM]; ALDH1A1 block: 8.9µM*; HttQ103 aggreg: inconclusive

How did CCCCNC(=S)NCCN1CCCCC1 do in these assays?
Lamin A splicing: -6%; HPGD inh: -9%; HTT ATP protect: -7%[1.9 µM]; ALDH1A1 block: inconclusive; HttQ103 aggreg: 1%

How did CC(C)CCNc1nc2c(c(=O)n(Cc3cccc(F)c3)c(=O)n2C)n1C do in these assays?
Lamin A splicing: inconclusive; HPGD inh: inconclusive; HTT ATP protect: -25%; ALDH1A1 block: 13µM*; HttQ103 aggreg: 25µM*

Results for COCCn1nnnc1C(c1cc2cc(C)ccc2[nH]c1=O)N1CCc2ccccc21 (configuration not stated) ?
Lamin A splicing: 9%; HPGD inh: -22%; HTT ATP protect: -2%; ALDH1A1 block: 3.2µM*; HttQ103 aggreg: -3%
